Laboratory results published in PubChem BioAssay (NCI).
This is part of a sample that, as a whole, favours compounds with a hit. Of some 83,000 tested, about 20% had one in any assay.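 Single-dose data. Exposure time 48 hours. Values below 10 considered active.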 The source made the active and inactive calls.

tested on: 786-0 renal; assay: NCI-60 one-dose screen, 48 h (100 = growth as untreated, 0 = no growth, -100 = all killed); conditions: 10 µM unless noted

Row | Structure (SMILES) | growth
1 | O=C1c2cccc3cccc(c23)C(=O)N1N1C(=O)c2cccc3c(N4CCOCC4)ccc(c23)C1=O | 102% (inactive)
2 | CCO/C=N/C1=C(C#N)C(c2ccc(OC)cc2)c2sc3c(F)cccc3c2O1 (stereo unspecified) | 33.3% (inactive)
3 | Cc1ccc(CNc2ccc(Cl)cc2NCc2ccc(C)c(O)c2)cc1O | 23% (inactive)
4 | O=C(c1ccc(-c2nc(CSc3nc4ccccc4s3)no2)cc1)N1CCSCC1 | 90.6% (inactive)
5 | C/C(=C(/c1ccc(Cl)cc1)c1ccc(OCCN2CCCC2)cc1)c1ccc(Cl)cc1 | 82.7% (inactive)
6 | CC[C@]12C=CCN3CC[C@@]4(c5cc(NC(=O)CCC(=O)OCc6cn(Cc7ccc(F)cc7)nn6)c(OC)cc5N(C)[C@H]4[C@@](O)(C(=O)OC)[C@@H]1OC(C)=O)[C@@H]32 | 96.4% (inactive)
7 | C=C(C)[C@@H]1CC[C@]2(C(=O)O)CC[C@]3(C)[C@H](CC[C@@H]4[C@@]5(C)C[C@@H](Cc6cn(CCO[C@@H]7O[C@H](COC(C)=O)[C@H](OC(C)=O)[C@H](OC(C)=O)[C@H]7OC(C)=O)nn6)[C@H](O)C(C)(C)[C@@H]5CC[C@]43C)[C@@H]12 | 78.9% (inactive)
8 | C=CCn1c(SCC(=O)Nc2ccc(C(=O)/C=C/c3ccc(Cl)cc3)cc2)nnc1-c1cc(-c2ccc(S(N)(=O)=O)cc2)nc2ccccc12 | 83.1% (inactive)
9 | CCOC(=O)C1=NN(c2ccccc2)C(=O)/C1=C\N1C(=O)CC(=O)NC1=S | 106% (inactive)
10 | CC12CCC3c4ccccc4CCC3(CO1)C2 (stereo unspecified) | 118% (inactive)
11 | O=C1CC(N2C(=O)/C(=C/C(Cl)=C\c3ccc([N+](=O)[O-])cc3)SC2=S)C(=O)N1c1ccc(Cl)cc1 (stereo unspecified) | -12.1% (active)
